# High-throughput results as filed in PubChem.
# Shown are actives, neighbours in structure and some others; about 1.3% of the full set was active somewhere.
# SARS PLP yeast: blocks SARS-CoV papain-like protease in a yeast assay | S. cerevisiae expressing SARS-CoV PLpro, growth rescue | Potency, µM (series often up to 32.9 µM), most hits filed as activators | hit rate 0.19% among 330,000; calls by dose curve; further: nearly all actives have a fitted effect of over 55% in size
# AmpC detergent: AmpC beta-lactamase inhibition with detergent present | AmpC hydrolysis of nitrocefin, absorbance 480 nm, 0.01% Triton | P00811 | hit rate 0.041% among 370,000 | Potency, µM (series often up to 114 µM), actives largely listed as inhibitors; further: nearly all actives have a fitted effect of over 25% in size
# Target sequence (P00811 whole entry, looked up): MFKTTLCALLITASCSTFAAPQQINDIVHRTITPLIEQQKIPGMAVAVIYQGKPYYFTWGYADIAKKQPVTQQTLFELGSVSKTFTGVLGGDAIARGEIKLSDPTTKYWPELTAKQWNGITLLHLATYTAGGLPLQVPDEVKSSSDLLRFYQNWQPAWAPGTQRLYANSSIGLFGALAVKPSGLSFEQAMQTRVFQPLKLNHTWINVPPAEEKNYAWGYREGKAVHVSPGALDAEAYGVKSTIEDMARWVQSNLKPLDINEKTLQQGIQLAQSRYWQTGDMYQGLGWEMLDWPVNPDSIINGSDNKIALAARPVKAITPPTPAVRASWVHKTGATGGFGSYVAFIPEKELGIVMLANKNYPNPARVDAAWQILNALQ
#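 20 mM phosphate pH 7.0 + 0.01% (detergent screen) or 0.0001% Triton X-100; 5.3 nM AmpC reagent; cpd preinc 15 min RT; nitrocefin (800 uM stock) to start; A480 q20 s × 4 min; Activity was normalised to no-enzyme and no-compound control wells.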
# AMA1-RON2 inh: AMA1-RON2 (P. falciparum) interaction inhibition; AlphaScreen AMA1-biotinylated RON2 peptide binding; Potency, µM (doses to about 58.2 µM), actives largely listed as inhibitors; AID 720542; hit rate 0.2% among 360,000; further: nearly all actives have a fitted effect of over 45% in size
#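 AMA1 (3D7) with his tag at 25 nM final met compounds first, then biotinylated RON2 peptide at 25 nM; detection used donor plus acceptor beads, 10 µg/mL apiece, read by AlphaScreen after 30 min at room temperature.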
# VACV Venus inh: vaccinia inhibition (Venus reporter); hit rate 0.46% among 330,000; AID 720580; Vaccinia virus Venus reporter expression, fluorescence; Potency, µM (titrated, usually from 36.5 µM), hits mostly inhibitors; calls by dose curve; tested in A549 cells; further: nearly all actives have a fitted effect of over 30% in size
# AmpC no deterg: blocks E. coli AmpC beta-lactamase in detergent-free assay; AID 485341; P00811; Potency, µM (doses to about 57.1 µM), actives largely listed as inhibitors; AmpC nitrocefin hydrolysis, absorbance 480 nm, 0.0001% Triton; hit rate 0.52% among 330,000; further: nearly all actives have a fitted effect of over 20% in size
#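 AmpC (5.3 nM in the dispensed reagent) in 20 mM phosphate pH 7.0 with 0.01% (detergent screen) or 0.0001% Triton X-100 was preincubated with compounds for 15 min at room temperature. Nitrocefin was then added from an 800 uM solution, and hydrolysis was followed at 480 nm.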
# VACV mCherry inh: inhibitors of vaccinia virus infection (mCherry reporter signal); Potency, µM (doses to about 36.5 µM), actives largely listed as inhibitors; AID 720579; hit rate 0.63% among 310,000; Vaccinia virus mCherry reporter infection, fluorescence; calls by dose curve; tested in A549 cells; further: nearly all actives have a fitted effect of over 35% in size
# Hits are given with their value; n = inactive; u = inconclusive; x = no result shown; [ ] = remark or other dose. Unless noted, the call rests on the fitted dose curve; in most records, active means well fitted curve in the direction sought with a large enough effect; inconclusive means small, poorly fitted or top-dose-only effect, or another doubt; inactive means no such curve, though single readings can be large; an effect the other way counts as inactive or inconclusive.
SMILES,SARS PLP yeast,AmpC detergent,AMA1-RON2 inh,VACV Venus inh,AmpC no deterg,VACV mCherry inh
Cc1cc(NS(=O)(=O)c2ccc(NC(=O)c3c(F)c(F)c(F)c(F)c3F)cc2)nc(C)n1,n,n,n,u,n,28.2µM
CCC(=O)Nc1nc(C)c(-c2csc(Nc3cccc(O)c3)n2)s1,n,u,n,x,16µM,x
O=C(Nc1ccccc1N1CCCCC1)c1ccc([N+](=O)[O-])o1,n,n,u,u,n,13µM
O=C(/C=C/c1ccc([N+](=O)[O-])cc1)c1ccco1,n,n,n,x,n,x
Cc1ccc(NC(=S)NC2CCSc3ccccc32)cc1C (stereo not given),n,n,n,n,11µM,n
COCCN(C)C(=O)c1cnn(-c2nccc(-c3cc(OC)ccc3OC)n2)c1C,x,x,x,n,x,n
CC(C)C(=O)NC(NC(=S)Nc1cccc2cccnc12)C(Cl)(Cl)Cl (stereo not given),n,n,n,x,10µM,x
CC(=O)c1ccccc1-c1ccc2c(c1)CC(CNC(=O)Cc1c[nH]c3ccccc13)O2 (stereo not given),x,x,x,n,x,n
C=CCn1c(NCc2cc(Cl)ccc2O)nc2ccccc21,n,n,n,u,14µM,n
O=C(/C=C/c1c[nH]c2ccccc12)c1ccccc1,n,n,n,u,16µM,u
CCc1ccc(NC(=O)c2ccc(F)c(S(=O)(=O)NCCc3ccc(OC)c(OC)c3)c2)cc1,x,n,x,u,x,u
COc1ccc(OC)c2[nH]c(=O)c(CCNC(=O)C(C)C)cc12,n,u,n,n,10µM,n
CC(=C/c1ccccc1)/C=N/N1CCN(Cc2ccc(C)cc2)CC1,n,n,n,n,n,n
CCN1CCN(Cc2ccc(NC(=O)c3ccc(C)c(NC(=O)c4nccn4C)c3)cc2C(F)(F)F)CC1,n,n,n,u,n,n
Cn1c(=O)cc(OCC(=O)N2CCN(C3CCCCC3)CC2)c2ccccc21,n,u,n,n,0.89µM,n
CCC(O)CNC(=O)c1cnn(-c2ncc3c(n2)-c2ccccc2CCC3)c1C1CC1 (stereo not given),x,x,x,n,x,n
COc1cc(NS(C)(=O)=O)ccc1Cc1c2ccccc2nc2ccccc12,x,x,x,u,x,1.3µM
Fc1cccc(NC(=S)NC2CCCCCCC2)c1,n,n,n,x,13µM,x
COc1ccc(-c2ccc(C(=O)N3CCc4c(cnc(C)c4CNS(=O)(=O)N(C)C)C3)o2)cc1,x,x,x,n,x,n
COc1ccc(C(=O)c2c(C(F)(F)F)oc3c2C(=O)c2ccccc2C3=O)cc1OC,n,n,u,5.6µM,n,x
O=C1C(Nc2ccc(O)cc2)=C/C(=N/S(=O)(=O)c2cccs2)c2ccccc21,n,u,25µM,2µM,n[11.4 µM],u
O=C(NC1(C(=O)NC2CCCCC2)CCCCC1)c1ccccn1,n,n,n,x,n,x
C#CCN(C[C@@H]1[C@@H](OC(=O)NC2CCCC2)[C@@H](OC(=O)NC2CCCC2)Cn2c(=O)ccc(=O)n21)S(=O)(=O)c1ccc(C)cc1,x,x,n,7.9µM,x,u
CCCCCCCN1N=C(C)C(C(=O)c2ccccc2)C1=O (stereo not given),10µM,n,n,n,n,n
O=S(=O)(O)c1cc(O)c2ccc(Nc3ccccc3)cc2c1,x,x,n,n,x,u
SMILES,SARS PLP yeast,AmpC detergent,AMA1-RON2 inh,VACV Venus inh,AmpC no deterg,VACV mCherry inh
COc1cc(OC)c2cc(C(=O)N/N=C/c3ccccc3O)[nH]c2c1,n,n,n,u,n,1.12µM
CCc1nc2ccc(C(=O)NC3CCN(C)CC3)cn2c1N(C)CCC(C)C,x,x,n,n,x,n
COCc1ccc(C(=O)N2CCOc3c(cc(-c4cc(C)c5cccc(OC)c5n4)cc3OC)C2)o1,x,x,x,n,x,n
CCc1nc2cc(C(=O)N(C)CC3COCCO3)cc(NC(=O)c3ccccc3OC)c2n1C (stereo not given),x,x,x,n,x,n
COc1ccc(-c2cc3nc(-c4ccccc4)cc(N4CCC(O)CC4)n3n2)cc1,n,n,n,n,n,n
Cc1ccc(OCCC(=O)OCC(=O)NC(=O)NC2CCCC2)cc1,n,n,n,n,35µM,n
Cc1noc2ncnc(NCc3ccc(Cl)cc3)c12,x,n,x,n,x,n
NC(Cc1ccc(F)cc1)c1csc(Nc2ccccn2)n1 (stereo not given),x,x,n,u,x,u
CCn1c(C)nc2cc(C(=O)N/N=C/c3cccc(O)c3O)ccc21,n,n,n,u,n,13µM
NC(=O)CCCn1c(C(=O)c2ccc(Cl)cc2)c2ccc([N+](=O)[O-])cc2[n+]1[O-],n,n,n,u,n,u
O=C(c1cccnc1)C1CCCN(Cc2ccc3c(c2)CN(C(=O)c2cccs2)CCO3)C1 (stereo not given),x,x,x,n,x,n
CC(=O)/C(=N/Nc1ccccc1[N+](=O)[O-])N1CCCc2ccccc21,n,n,8.9µM,n,n,n
CCCCOc1ccc(C(=O)NCC(=O)NCCOc2ccc(C)cc2)cc1,n[6.58 µM],n,n,x,n,x
O=C(NCCc1nc2ccccc2n1CCCOc1ccc2ccccc2c1)C1CCCCC1,x,x,x,u,x,3.2µM
O=C(O)CC1(CC(=O)N2CCC(C(=O)O)CC2)CCCC1,n,45µM,n,n,n,n
CN(CCO)C(=O)c1cn(C2CCCN(Cc3ccc4ccccc4c3)C2)nn1 (stereo not given),x,x,x,n,x,n
COc1ccc(OC)c(N=CC2=C(O)CC(C)(C)CC2=O)c1,n,n,n,n,n,n
COc1ccc(/C=N/NC(=O)c2ccoc2C)cc1COc1c(C)cccc1C,n,n,n,u,n,13µM
Cc1ccc(C(=O)c2c3ccc([N+](=O)[O-])cc3[n+]([O-])n2CCCC(N)=O)cc1,n,n,n,u,n,u
O=C1CCN(Cc2cccc(C(F)(F)F)c2)CCN1Cc1ccccn1,x,x,x,n,x,n
COc1ccc2[nH]c3c(c2c1)CCN1C(=O)C(CC(=O)NC/C=C(\C)CCC=C(C)C)C[C@H](C(=O)N2CCOCC2)[C@@]31CCC1CCCC1 (stereo not given in full),n,x,n,u,n,10µM
Cc1cc(/C=C2\C=Cc3ccccc32)cc(C)c1[N+](=O)[O-],x,x,x,n,x,n
COc1ccc(N2c3ccccc3CN(Cc3ccccc3)[C@@H](C)[C@H]2Cc2cccnc2)cc1,x,x,14µM,u,x,n
